Each target was assayed with C#CCNC(=O)CCSSCCC(=O)NCCc1ccc(C=O)c(C=O)c1 (assay: lysine labeling ratio R10:1 (500 µM / 50 µM probe), SILAC-ABPP in living cells; higher = lower intrinsic lysine reactivity toward the probe, active = 2 or less). Details: HeLa; probe concentrations 500 vs 50 µM.
How it was run: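 Measurements came from LC-MS/MS on a TIMS-TOF Pro of mixed SILAC light and heavy HeLa lysates after click to biotin-azide, trypsin digestion, neutravidin capture, DTT release and alkylation. Before lysis, the living cells sat in PBS at room temperature with 50 µM or 500 µM of an alkyne-tagged, disulfide-linked lysine probe, and labels were swapped forward and reverse. R per lysine is the median across both swap directions of the filtered median high-probe/low-probe MS1 peptide ratio. The cap is 20.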

UniProt Q01082, sequence (Q01082 whole entry): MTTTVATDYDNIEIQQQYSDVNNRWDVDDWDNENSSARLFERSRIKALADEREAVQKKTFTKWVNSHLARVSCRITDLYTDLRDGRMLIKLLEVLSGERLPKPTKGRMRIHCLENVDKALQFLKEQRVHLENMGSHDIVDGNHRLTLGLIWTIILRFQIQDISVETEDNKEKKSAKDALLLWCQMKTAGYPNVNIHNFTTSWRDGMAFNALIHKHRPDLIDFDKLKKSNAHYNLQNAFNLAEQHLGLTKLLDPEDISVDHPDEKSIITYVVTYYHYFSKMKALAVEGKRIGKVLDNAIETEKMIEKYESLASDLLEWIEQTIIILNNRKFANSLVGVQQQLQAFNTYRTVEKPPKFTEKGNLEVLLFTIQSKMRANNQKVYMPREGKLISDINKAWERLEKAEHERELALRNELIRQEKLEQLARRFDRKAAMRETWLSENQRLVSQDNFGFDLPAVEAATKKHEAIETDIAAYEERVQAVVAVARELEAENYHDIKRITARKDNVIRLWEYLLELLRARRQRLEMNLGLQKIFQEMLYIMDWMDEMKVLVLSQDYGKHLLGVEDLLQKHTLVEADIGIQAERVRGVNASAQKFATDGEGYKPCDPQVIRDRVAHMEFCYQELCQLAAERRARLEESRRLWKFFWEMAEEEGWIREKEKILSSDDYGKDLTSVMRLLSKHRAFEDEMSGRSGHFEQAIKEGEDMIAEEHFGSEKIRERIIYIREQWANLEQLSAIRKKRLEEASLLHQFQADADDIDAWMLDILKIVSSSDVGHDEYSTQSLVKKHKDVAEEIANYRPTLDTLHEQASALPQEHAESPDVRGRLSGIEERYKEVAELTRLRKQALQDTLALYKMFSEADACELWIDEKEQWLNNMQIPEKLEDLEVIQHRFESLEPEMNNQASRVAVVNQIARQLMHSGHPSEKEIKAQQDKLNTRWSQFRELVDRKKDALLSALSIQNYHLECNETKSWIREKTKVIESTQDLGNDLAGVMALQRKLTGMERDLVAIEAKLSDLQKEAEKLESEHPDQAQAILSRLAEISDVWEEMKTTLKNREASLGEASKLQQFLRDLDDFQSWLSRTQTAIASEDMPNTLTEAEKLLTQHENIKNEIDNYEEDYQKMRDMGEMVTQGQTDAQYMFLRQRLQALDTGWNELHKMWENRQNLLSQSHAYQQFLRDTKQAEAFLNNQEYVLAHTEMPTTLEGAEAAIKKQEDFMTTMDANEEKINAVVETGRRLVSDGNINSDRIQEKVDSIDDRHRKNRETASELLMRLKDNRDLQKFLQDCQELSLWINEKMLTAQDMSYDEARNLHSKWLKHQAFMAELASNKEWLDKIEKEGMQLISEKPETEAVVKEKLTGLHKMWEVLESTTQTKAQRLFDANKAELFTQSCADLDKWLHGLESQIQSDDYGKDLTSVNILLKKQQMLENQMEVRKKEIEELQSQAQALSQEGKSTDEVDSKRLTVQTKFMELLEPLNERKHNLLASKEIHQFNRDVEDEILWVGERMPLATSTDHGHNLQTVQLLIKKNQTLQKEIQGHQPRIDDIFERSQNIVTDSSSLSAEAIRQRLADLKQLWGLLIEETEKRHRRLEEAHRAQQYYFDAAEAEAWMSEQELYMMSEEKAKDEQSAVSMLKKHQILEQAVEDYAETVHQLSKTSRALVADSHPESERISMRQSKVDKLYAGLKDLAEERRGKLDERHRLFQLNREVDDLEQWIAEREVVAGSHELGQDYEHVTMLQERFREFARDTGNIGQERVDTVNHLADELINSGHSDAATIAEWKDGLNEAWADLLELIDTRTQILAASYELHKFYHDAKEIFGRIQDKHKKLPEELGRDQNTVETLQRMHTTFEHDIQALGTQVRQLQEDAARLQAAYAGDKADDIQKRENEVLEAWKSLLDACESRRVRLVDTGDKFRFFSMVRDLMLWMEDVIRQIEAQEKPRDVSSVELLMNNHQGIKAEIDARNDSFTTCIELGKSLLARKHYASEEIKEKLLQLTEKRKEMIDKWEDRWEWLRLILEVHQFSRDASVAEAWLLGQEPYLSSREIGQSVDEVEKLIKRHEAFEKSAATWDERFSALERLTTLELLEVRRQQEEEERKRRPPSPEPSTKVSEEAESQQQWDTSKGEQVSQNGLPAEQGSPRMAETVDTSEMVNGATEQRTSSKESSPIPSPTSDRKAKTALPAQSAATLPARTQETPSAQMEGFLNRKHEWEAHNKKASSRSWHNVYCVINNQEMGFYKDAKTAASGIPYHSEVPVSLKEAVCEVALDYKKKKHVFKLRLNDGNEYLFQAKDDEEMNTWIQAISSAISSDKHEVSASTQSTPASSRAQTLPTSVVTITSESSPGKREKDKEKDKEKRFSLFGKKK
UniProt P32004, sequence (P32004 whole entry): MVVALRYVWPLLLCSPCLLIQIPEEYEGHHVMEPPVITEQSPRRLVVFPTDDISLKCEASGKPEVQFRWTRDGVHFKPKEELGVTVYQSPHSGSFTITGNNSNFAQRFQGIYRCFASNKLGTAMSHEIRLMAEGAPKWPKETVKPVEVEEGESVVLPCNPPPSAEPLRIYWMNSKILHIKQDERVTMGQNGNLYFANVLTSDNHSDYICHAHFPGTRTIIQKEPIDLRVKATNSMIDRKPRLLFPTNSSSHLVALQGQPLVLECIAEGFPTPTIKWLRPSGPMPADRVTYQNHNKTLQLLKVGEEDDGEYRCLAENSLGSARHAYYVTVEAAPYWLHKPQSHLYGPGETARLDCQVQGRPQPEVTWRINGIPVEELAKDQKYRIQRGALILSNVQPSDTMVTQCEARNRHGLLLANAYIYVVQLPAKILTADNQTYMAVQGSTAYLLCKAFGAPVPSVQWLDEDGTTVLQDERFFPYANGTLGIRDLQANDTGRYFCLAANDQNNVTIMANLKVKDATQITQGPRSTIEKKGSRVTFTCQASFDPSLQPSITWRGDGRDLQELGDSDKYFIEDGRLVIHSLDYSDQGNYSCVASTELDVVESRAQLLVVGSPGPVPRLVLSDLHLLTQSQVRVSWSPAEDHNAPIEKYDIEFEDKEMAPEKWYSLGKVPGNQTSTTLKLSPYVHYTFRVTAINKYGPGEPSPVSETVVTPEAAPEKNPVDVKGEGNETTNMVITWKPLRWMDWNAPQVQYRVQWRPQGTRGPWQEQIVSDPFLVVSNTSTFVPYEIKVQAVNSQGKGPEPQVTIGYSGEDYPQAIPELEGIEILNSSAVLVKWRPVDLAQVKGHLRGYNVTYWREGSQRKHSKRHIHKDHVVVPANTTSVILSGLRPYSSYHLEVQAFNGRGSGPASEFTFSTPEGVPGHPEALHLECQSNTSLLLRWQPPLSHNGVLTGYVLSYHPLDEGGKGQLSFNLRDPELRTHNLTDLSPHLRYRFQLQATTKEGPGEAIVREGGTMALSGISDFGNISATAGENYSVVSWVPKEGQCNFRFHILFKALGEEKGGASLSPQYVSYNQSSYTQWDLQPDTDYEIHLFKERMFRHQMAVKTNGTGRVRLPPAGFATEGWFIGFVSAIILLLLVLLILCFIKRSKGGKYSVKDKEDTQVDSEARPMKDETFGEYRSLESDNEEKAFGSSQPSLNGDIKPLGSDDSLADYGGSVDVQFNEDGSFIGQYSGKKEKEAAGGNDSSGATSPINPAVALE
UniProt P27105, sequence (P27105 whole entry): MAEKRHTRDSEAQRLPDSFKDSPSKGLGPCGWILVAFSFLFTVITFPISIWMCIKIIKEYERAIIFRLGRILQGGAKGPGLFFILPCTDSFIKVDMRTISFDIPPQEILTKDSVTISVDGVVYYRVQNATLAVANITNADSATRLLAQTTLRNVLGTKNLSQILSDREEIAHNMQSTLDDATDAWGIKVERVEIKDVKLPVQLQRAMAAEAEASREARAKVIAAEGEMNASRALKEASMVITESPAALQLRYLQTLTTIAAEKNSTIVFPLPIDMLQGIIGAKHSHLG
UniProt P26639, sequence (P26639 whole entry): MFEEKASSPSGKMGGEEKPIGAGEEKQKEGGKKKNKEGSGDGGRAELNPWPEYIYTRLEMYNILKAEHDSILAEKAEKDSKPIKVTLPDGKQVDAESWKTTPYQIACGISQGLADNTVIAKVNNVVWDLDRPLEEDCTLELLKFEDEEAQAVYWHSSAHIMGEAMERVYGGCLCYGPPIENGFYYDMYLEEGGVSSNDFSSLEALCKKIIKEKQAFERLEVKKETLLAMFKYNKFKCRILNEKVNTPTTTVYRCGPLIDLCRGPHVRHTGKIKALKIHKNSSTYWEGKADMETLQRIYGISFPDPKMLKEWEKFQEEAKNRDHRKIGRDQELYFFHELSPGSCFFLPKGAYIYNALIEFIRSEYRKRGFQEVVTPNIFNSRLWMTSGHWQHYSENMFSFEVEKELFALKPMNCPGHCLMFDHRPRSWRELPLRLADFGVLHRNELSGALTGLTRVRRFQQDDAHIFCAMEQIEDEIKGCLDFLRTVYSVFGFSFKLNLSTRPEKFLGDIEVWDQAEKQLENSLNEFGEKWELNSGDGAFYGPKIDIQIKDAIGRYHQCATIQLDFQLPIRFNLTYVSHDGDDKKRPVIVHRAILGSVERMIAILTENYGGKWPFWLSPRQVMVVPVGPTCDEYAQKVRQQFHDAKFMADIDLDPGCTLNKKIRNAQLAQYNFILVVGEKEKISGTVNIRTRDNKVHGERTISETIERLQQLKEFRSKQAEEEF
UniProt P60842, sequence (P60842 whole entry): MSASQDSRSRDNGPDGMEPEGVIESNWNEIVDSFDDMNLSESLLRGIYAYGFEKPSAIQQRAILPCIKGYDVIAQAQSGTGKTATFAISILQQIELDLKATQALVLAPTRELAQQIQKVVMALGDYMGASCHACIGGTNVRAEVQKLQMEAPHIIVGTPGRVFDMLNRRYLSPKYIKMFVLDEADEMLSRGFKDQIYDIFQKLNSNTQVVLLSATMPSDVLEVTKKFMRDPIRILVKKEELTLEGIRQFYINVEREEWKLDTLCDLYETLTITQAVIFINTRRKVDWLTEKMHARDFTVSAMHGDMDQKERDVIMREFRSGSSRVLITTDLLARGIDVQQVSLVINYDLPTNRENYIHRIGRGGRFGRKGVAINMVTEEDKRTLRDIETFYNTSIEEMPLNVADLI

Lysine labeling ratio R10:1, active:
IQGAP1 (lysine site: K856) (UniProt P46940) 1.47
RPL34 (lysine site: K85) (UniProt P49207) 1.67
RALA (lysine site: K159) (UniProt P11233) 0.885
ANKH (lysine site: K127) (UniProt Q9HCJ1) 0.684
UniProt P14618 (lysine site: K498) 1.49
LPL (lysine site: K265) (UniProt P06858) 1.86
VASN (lysine site: K333) (UniProt Q6EMK4) 1.84
UniProt P62258 (lysine site: K125) 1.05
UniProt Q15149 (lysine site: K2047) 0.91
FBLN1 (lysine site: K59) (UniProt P23142) 1.25
UniProt P05187 (lysine site: K84) 1.24
LAMC1 (lysine site: K1355) (UniProt P11047) 1.67
UniProt P60842 (lysine site: K54) 1.77
UniProt Q8WXI7 (lysine site: K10462) 1.27

Lysine labeling ratio R10:1, inactive:
HNRNPL (lysine site: K269) (UniProt P14866) 2.23
RPS3A (lysine site: K46) (UniProt P61247) 3.87
UniProt P26639 (lysine site: K319) 2.46
SLC25A13 (lysine site: K235) (UniProt Q9UJS0) 2.23
HNRNPU (lysine site: K565) (UniProt Q00839) 3.39
FLNB (lysine site: K746) (UniProt O75369) 3.48
ENG (lysine site: K556) (UniProt P17813) 2.03
SPTBN1 (lysine site: K1939) (UniProt Q01082) 3.41
L1CAM (lysine site: K56) (UniProt P32004) 3.74
UniProt Q15149 (lysine site: K1774) 8.57
SPTBN1 (lysine site: K714) (UniProt Q01082) 2.12
UniProt P62701 (lysine site: K233) 4.48
ANXA7 (lysine site: K268) (UniProt P20073) 2.89
RPL4 (lysine site: K239) (UniProt P36578) 2.48
RPL5 (lysine site: K242) (UniProt P46777) 5.69
UniProt Q9BZM4 (lysine site: K158) 2.74
HSPA5 (lysine site: K353) (UniProt P11021) 3.4
UniProt Q9Y653 (lysine site: K107) 2.31
STOM (lysine site: K198) (UniProt P27105) 5.83
L1CAM (lysine site: K119) (UniProt P32004) 3.56
EGFR (lysine site: K328) (UniProt P00533) 3.46
ITGB1 (lysine site: K202) (UniProt P05556) 4.2
SPTBN1 (lysine site: K1421) (UniProt Q01082) 3.37
FRAS1 (lysine site: K3209) (UniProt Q86XX4) 2.67
EPRS (lysine site: K498) (UniProt P07814) 2.78
CACNA2D1 (lysine site: K146) (UniProt P54289) 5.1

Source: the supplement of paper PMC11001985
